This is an account of results in PubChem BioAssay (NCI).

Compounds without any hit were thinned out: in the full panel of roughly 83,000, 20% have a hit.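 The test compound was applied at a single concentration to cells in 96-well plates for 48 hours, and percent growth was recorded.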 Activity calls are given as the source filed them.

This test relates to A498 renal. The test can be described thus: NCI-60 one-dose screen, 48 h (100 = growth as untreated, 0 = no growth, -100 = all killed). The note with it: 10 µM unless noted. The procedure:
Growth inhibition of the A498 human tumor cell line is measured as a screen for anti-cancer activity. Cells are grown in 96 well plates and exposed to the test compound for 48 hours. Compounds are tested at a single concentration, which is 10^-5 M for most compounds. The reported endpoint is percent growth (GI% or GIPRCNT), where numbers from 0 - 100% represent growth inhibition, and numbers from -100% - 0 represent cell death. For example, a value of 40 represents 60% growth inhibition. A value of 0 means no net growth occurred over the course of the experiment. A value of -40 indicates 40% of cells at the beginning of the experiment died by the end of the experiment. A value of -100 means all cells are dead at the end of the experiment.
NCI-60 Human Tumor Cell Lines Screen was performed using the standard one-dose NCI protocol, which is described in more detail at https://dtp.cancer.gov/discovery_development/nci-60/default.htm.
Compounds with GIPRCNT values below 10 were considered active. Activity score was based on GIPRCNT using the following formula: […]
Score is 0 for GIPRCNT values of 100 or above, 50 for GIPRCNT values of 0, and 100 for GIPRCNT values of -100.
In the case of `Cc1cc(N(CCNc2ccnc3cc(Cl)ccc23)Cc2cccs2)nc(Cl)n1`, the growth was -6.31% (active).

For `Cn1ccnc1C(=O)/C=C/c1ccc(CC(=O)Nc2ccc(Br)cc2)cc1`, the growth is 73.8% (inactive).

Regarding `Clc1ccc(C(Cn2ccnc2)OCc2ccsc2Cl)c(Cl)c1` (stereo not given), the growth was 49.8% (inactive).

Take `Cc1ccc(-n2nc(C(C)(C)C)cc2NC(=O)NCc2cc(F)ccc2Oc2ccc3c(cnn3CCO)c2)cc1`: the growth is -10.8% (active).

In the case of `CC1(COc2ccc3c(c2)ncn3-c2ccc3cccc(N4CCC(N)CC4)c3n2)COC1`, the growth is 85.1% (inactive).

As for `CCn1cc(-c2ccnc3[nH]c(-c4cccc(CN(C)C)c4)cc23)c(-c2ccc(NC(=O)N(C)C)cc2)n1`, the growth was -34.1% (active).

Consider `CN1CC[C@@H](c2c(O)cc(O)c3c(=O)cc(-c4ccccc4Cl)oc23)[C@@H]1CO`, for which the growth was -60.4% (active).

As for `Nc1ncnc2c1c(-c1cccc(OCc3ccccc3)c1)cn2C1CC(CN2CCC2)C1` (stereo not given), the growth is -1.47% (active).

Turning to `COCCOc1cnc2ccn([C@H](C)c3nnc4c(F)cc(-c5cnn(C)c5)cn34)c(=O)c2c1`, the growth is 35.9% (inactive).

For the compound `CC(CCCC(=O)O)c1ccoc1` (stereo not given), the growth was 110% (inactive).

On to `CN1CCN(c2ccc(C(=O)Nc3n[nH]c4ccc(Cc5cc(F)cc(F)c5)cc34)c(NC3CCOCC3)c2)CC1`, for which the growth is -54.8% (active).

On to `C=CC[n+]1c(/C=C/C=C2\N(C)c3ccccc3C2(C)C)sc2ccc(OC)cc21`, for which the growth is 17.7% (inactive).

In the case of `CN1CCN(c2nc(NCCNc3ccnc4cc(Cl)ccc34)c3ccccc3n2)CC1`, the growth was 102% (inactive).

With `CCc1nc2cc(F)c(/C=C/C(=O)NO)cc2c(=O)n1CCc1ccccc1`, the growth was -14.1% (active).

Regarding `O=C(NCCO)Nc1ccc(-c2nc(N3CCOCC3)c3cccn3n2)cc1`, the growth was -54.8% (active).

Regarding `C/C(=N\NC(=O)Cn1c(-c2ccc(S(C)(=O)=O)cc2)nc2ccccc21)c1ccc(Cl)cc1`, the growth was 104% (inactive).

As to `CCCCN1C(=O)c2cccc3c(-c4ccc5c(c4)ncn5C4CCCCC4)ccc(c23)C1=O`, the growth is 118% (inactive).

Regarding `CN(c1ncccc1CNc1nc(Nc2ccc3c(c2)CC(=O)N3)ncc1C(F)(F)F)S(C)(=O)=O`, the growth is -16.6% (active).

For the compound `COc1ccc(Br)cc1NC(=O)Nc1cccc2c1ccn2Cc1ccnc(N)c1`, the growth was -2.46% (active).

For the compound `Cc1cc(Nc2cc(N3CCN(C)CC3)nc(/C=C/c3ccccc3)n2)n[nH]1`, the growth was -86.7% (active).

With `COc1cc2c(cc1OCCCN1Cc3ccc(OCCCCC(=O)N4CCC(CCN5CCCC5)CC4)cc3C1)N=C(N)C21CCCC1`, the growth is 78.8% (inactive).

For `COc1cc(-c2cc(-c3ccc(Nc4ccnc5cc(Cl)ccc45)cc3)nc(N3CCOCC3)n2)cc(OC)c1OC`, the growth was 102% (inactive).

In the case of `O=C1C=CC2(NN=C(c3ccccc3)N2c2ccc(Cl)cc2)c2cccc(O)c21` (stereo not given), the growth was 91.3% (inactive).

With `COC(=O)c1[nH]cnc1/N=N/N(C)CCO`, the growth was 121% (inactive).

Regarding `Nc1nc(N)c2cc(CNc3ccc(C(=O)NC(CC(=O)O)C(=O)O)cc3)ccc2n1` (stereo not given), the growth was 19.1% (inactive).

Regarding `COc1cccc(Nc2ncnn3ccc(CN4CC[C@@H](N)[C@H](O)C4)c23)c1`, the growth is -38.1% (active).

With `COc1cnc2c(c1)C(=O)c1c-2n(CCCN2CCOCC2)c(=O)c2cc(Cl)ccc12`, the growth was -2.15% (active).

In the case of `O=C(NO)c1ccc(Cn2c(=O)n(CCc3ccccc3)c(=O)c3ccccc32)cc1`, the growth was 12.7% (inactive).

`COc1cc2ncnc(Nc3ccc(O)cc3)c2cc1OC`: the growth is 81.3% (inactive).

With `C=CC(=O)N(C)[C@H]1C[C@H]2OC(C)(C1OC)n1c3ccccc3c3c4c(c5c6ccccc6n2c5c31)C(=O)NC4` (stereo not given in full), the growth was -38.7% (active).

Regarding `C=CCN1C(=O)c2cccc3c(-c4ccc5c(c4)ncn5C4CCCCC4)ccc(c23)C1=O`, the growth was 76.9% (inactive).

As to `O=C(Nc1cccc([N+](=O)[O-])c1)c1ccc(Cl)c(Cl)c1`, the growth is 79.9% (inactive).

`Cc1cc(N2CCOCC2)nc(N(CCNc2ccnc3cc(Cl)ccc23)Cc2cccs2)n1`: the growth was 22.8% (inactive).

With `COc1cc2c3c(c1)nc(C)n3CCC2`, the growth was 100% (inactive).

For the compound `N#CC(C#N)=NO`, the growth was 102% (inactive).

As to `FC(F)c1nc2ccccc2n1-c1nc(N2CCOCC2)nc(N2CCOCC2)n1`, the growth is -82.4% (active).

As to `Cc1ccc(N=C2CSc3nnc(-c4csc5c4CCCC5)n3N2)cc1`, the growth is 12.1% (inactive).

For `CN1CCN(c2nc(C3=C(c4c[nH]c5ccccc45)C(=O)NC3=O)c3ccccc3n2)CC1`, the growth is 75.1% (inactive).

`O=C(Nc1cnn2ccc(N3CCC[C@@H]3c3cc(F)ccc3F)nc12)N1CC[C@H](O)C1`: the growth is 2.72% (active).

With `COc1cc2ncnc3c2cc1OCCCCCN(C)Cc1ccc(Br)cc1N3`, the growth was 60.9% (inactive).
